Inconclusive results are not listed. Activity calls are given as the source filed them. Unless noted, calls come from the whole dose curve; as a rule, active = well fitted curve in the direction sought with a large enough effect; inconclusive = small, poorly fitted or top-dose-only effect, or another doubt; inactive = no such curve, though single readings can be large; an effect the other way counts as inactive or inconclusive.
Key:
[1] = biological target: Cytochrome P450 2D6 (Homo sapiens) (UniProt P10635); assay: qHTS Assay for Inhibitors and Substrates of Cytochrome P450 2D6 (AID 891); note: potency is the fitted concentration of half-maximal effect; nearly all actives have a fitted effect of over 60% in size
Summary of the method: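 Luminescent read-out of luciferin formed by 5 nM human CYP2D6 demethylating 30 uM Luciferin-ME EGE (Km level) over 60 min at room temperature after NADPH regeneration addition. Data normalized to full inhibition by 1.43 uM quinidine.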

[2] = biological target: Cytochrome P450 1A2 (Homo sapiens) (UniProt P05177); assay: p450-cyp1a2 (AID 410; calls by dose curve; note: potency is the fitted concentration of half-maximal effect)
Summary of the method: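 Luminescent demethylation readout: Luciferin-ME (100uM, equal to Km) turned over by 20nM CYP1A2 for 60 min at room temperature after NADPH regeneration addition, following 10 min compound preincubation. Normalization used 57 uM furafylline as full inhibition.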

[3] = SW1088 Cancer Cell Toxicity qHTS against the NCATS CANVASS Library (AID 1347350); note: nearly all actives have a fitted effect of over 75% in size; note: potency is the fitted concentration of half-maximal effect
Summary of the method: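 Per well, 1000 cells; exposure 72 h with compound at 11 final concentrations; readout CellTiter-Glo luminescence.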

[4] = HEK-293 Cancer Cell Toxicity qHTS against the NCATS CANVASS Library (AID 1347355); note: nearly all actives have a fitted effect of over 65% in size; note: potency is the fitted concentration of half-maximal effect; for outcome: series mostly up to about 46 µM
Summary of the method: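 Toxicity was measured as CellTiter-Glo luminescence after 72 h exposure to an 11-point compound series. Compound was added to 1000 cells/well 4 h after seeding.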

[5] = SDT Cancer Cell Toxicity qHTS against the NCATS CANVASS Library (AID 1347365); note: nearly all actives have a fitted effect of over 60% in size; note: potency is the fitted concentration of half-maximal effect
Summary of the method: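 Cytotoxicity taken from CellTiterGlo ATP luminescence after 72 hr at 37C, 5% CO2. Canine glioma line SDT, 500 cells/well, treated at 11 concentrations; bortezomib dose series as control.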

[6] = G06 Cancer Cell Toxicity qHTS against the NCATS CANVASS Library (AID 1347368); note: nearly all actives have a fitted effect of over 60% in size; note: potency is the fitted concentration of half-maximal effect
Summary of the method: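 Viability measured by CellTiterGlo ATP luminescence after 72 hr at 37C, 5% CO2. Canine G06 glioma cells plated at 500/well. Compounds tested as 11-point qHTS titrations.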

[7] = MCF7 Cancer Cell Toxicity qHTS against the NCATS CANVASS Library (AID 1347369)
Summary of the method: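 This 72 hr qHTS scored MCF7 viability by CellTiterGlo luminescence, with 500 cells/well; bortezomib titration ran as control.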

[8] = qHTS for ATAD5 Antagonist screened against the NCATS CANVASS Library (AID 1347370);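 note: HEK293T cells carrying an ATAD5 luciferase reporter co-treated with 10 µM 5-fluorouridine; series mostly up to about 46 µM; nearly all actives have a fitted effect of over 65% in size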
Summary of the method: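 Compounds (11-point) co-dosed with 10 µM 5-FUrd for 16 h at 37 °C onto HEK293T-ATAD5 luciferase reporter cells. Viability measured by CellTiter-Fluor fluorescence, then ATAD5 reporter signal by luminescence.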

[9] = qHTS for Hypoxia signaling pathway (HIF-1) agonists against the NCATS CANVASS Library (AID 1347375)
Summary of the method: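 Beta-lactamase reporter under HRE control in ME-180 cells; compounds (11-point qHTS series) added after 5 hrs plating, then 17 hrs at 37C. FRET substrate read after 2 hr; same-well CellTiter-Glo luminescence gave viability and normalization.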

[10] = DH5-alpha competent E. coli microbial cell viability qHTS against the NCATS CANVASS Library (AID 1347377); settings: outcome: dose series up to 46.1 µM
Summary of the method: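 Bacterial viability as ATP-dependent luminescence (BacTiter-Glo), read after overnight 37 °C exposure of DH5-alpha competent E. coli to compounds in 11-point titration.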

[11] = qHTS for Antimalaria activity screened against the NCATS CANVASS Library (AID 1347380); note: nearly all actives have a fitted effect of over 40% in size; note: potency is the fitted concentration of half-maximal effect
Summary of the method: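 SYBR Green fluorescence at 485/535 nm was read 18 hr after lysis. This followed a 72 hr incubation at 37C in 5% O2, 5% CO2 of Dd2-infected erythrocytes (0.3% parasitemia, 2.5% final hematocrit) with compounds titrated over 11 concentrations.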

[12] = Secretion counterscreen for inhibitors of the SERCaMP assay screened against the NCATS CANVASS Library (AID 1347390);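 note: light from luciferase secreted into medium read as a measure of general secretion; series mostly up to about 77 µM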
Summary of the method: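 Natural products are titrated in an 11-point series up to 77 uM onto SH-SY5Y-GLuc STOP cells for 20 h. Secreted reporter activity is measured as coelenterazine-driven luminescence, with Brefeldin A on each plate.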

[13] = qHTS for inhibitors of ER calcium dysfunction: SERCaMP assay screened against the NCATS CANVASS Library (AID 1347393); note: nearly all actives have a fitted effect of over 40% in size; note: potency is the fitted concentration of half-maximal effect
Summary of the method: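 Thapsigargin-induced ER calcium depletion drives GLuc-SERCaMP secretion from SH-SY5Y cells; compounds given 16 h beforehand were scored by lowered coelenterazine luminescence after 4 h challenge.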

[14] = qHTS for Inflammasome Signaling Inhibitors: IL-1-beta AlphaLISA screen against the NCATS CANVASS Library (AID 1347379);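 note: human THP-1 cells primed with LPS then triggered with ATP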
Summary of the method: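 Secreted IL-1B from human THP-1 cells quantified by AlphaLISA 16 hr after compound addition (final up to 57.5 uM). A 1 hr compound pretreatment preceded inflammasome activation with 250 ng/mL LPS plus 1.25 mM ATP (final).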

[15] = qHTS for Activators of p53 Stress Response Pathway screened against the NCATS CANVASS Library (AID 1347388)
Summary of the method: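 Beta-lactamase reporter driven by p53 response elements in HCT-116 cells, read as the 460 nm/530 nm emission ratio after CCF4 loading, following 16 h of exposure to an 11-point series. Cell viability was measured in the same wells by CellTiter-Glo luminescence.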

[16] = qHTS for inhibitors of Rabies Virus screened against the NCATS CANVASS Library (AID 1347402; calls by dose curve; note: series mostly up to about 46 µM)
[17] = biological target: Cytochrome P450 3A4 (Homo sapiens) (UniProt P08684); assay: qHTS Assay for Inhibitors and Substrates of Cytochrome P450 3A4 (AID 884); note: potency is the fitted concentration of half-maximal effect; nearly all actives have a fitted effect of over 50% in size
Summary of the method: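 Luminescent readout of luciferin produced by CYP3A4 (20 nM) dealkylation of Luciferin-PPXE, 25 uM (its KM). NADPH-driven reaction ran 60 min at RT after 10 min compound preincubation; data scaled to 57 uM ketoconazole as 100% inhibition.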

[18] = biological target: Cytochrome P450 3A4 (Homo sapiens) (UniProt P08684); assay: qHTS Assay for Activators of Cytochrome P450 3A4 (AID 885); note: nearly all actives have a fitted effect of over 65% in size
Summary of the method: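 Human CYP3A4 dealkylates Luciferin-PPXE to luciferin, which luciferase detection converts to light. Substrate was at its KM (25uM), buffer 200mM KPO4, reaction 60 min at RT.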

Measured: Potency

Chain of Cytochrome P450 3A4 (Homo sapiens) (P08684 whole entry, looked up): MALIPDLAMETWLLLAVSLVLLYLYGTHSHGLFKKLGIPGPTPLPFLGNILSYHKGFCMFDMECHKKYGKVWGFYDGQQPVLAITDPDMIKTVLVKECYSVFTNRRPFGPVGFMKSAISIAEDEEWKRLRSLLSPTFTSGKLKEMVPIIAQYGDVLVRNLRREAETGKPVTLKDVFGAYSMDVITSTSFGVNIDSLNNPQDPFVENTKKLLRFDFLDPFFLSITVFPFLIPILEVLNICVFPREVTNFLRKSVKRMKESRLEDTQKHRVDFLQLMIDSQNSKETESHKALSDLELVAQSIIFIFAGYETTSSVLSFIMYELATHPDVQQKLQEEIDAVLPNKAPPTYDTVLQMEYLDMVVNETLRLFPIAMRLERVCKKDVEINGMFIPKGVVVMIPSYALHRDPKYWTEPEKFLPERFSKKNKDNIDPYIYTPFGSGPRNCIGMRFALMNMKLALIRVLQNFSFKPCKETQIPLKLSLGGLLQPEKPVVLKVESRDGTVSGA
Chain of Cytochrome P450 2D6 (Homo sapiens) (P10635 whole entry, looked up): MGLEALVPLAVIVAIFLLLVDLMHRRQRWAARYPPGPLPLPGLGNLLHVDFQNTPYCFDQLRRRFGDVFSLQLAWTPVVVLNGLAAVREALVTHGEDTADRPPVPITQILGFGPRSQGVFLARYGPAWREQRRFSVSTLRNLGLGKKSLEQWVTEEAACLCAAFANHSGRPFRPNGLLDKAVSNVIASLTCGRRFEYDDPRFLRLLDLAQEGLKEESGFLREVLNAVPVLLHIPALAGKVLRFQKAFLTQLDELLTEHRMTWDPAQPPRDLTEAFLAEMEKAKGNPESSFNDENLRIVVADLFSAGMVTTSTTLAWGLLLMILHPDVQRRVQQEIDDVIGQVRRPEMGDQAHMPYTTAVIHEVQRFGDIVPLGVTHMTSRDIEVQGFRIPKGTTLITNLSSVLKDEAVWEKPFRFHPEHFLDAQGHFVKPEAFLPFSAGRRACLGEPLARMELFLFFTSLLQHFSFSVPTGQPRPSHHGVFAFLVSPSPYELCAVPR
Chain of Cytochrome P450 1A2 (Homo sapiens) (P05177 whole entry, looked up): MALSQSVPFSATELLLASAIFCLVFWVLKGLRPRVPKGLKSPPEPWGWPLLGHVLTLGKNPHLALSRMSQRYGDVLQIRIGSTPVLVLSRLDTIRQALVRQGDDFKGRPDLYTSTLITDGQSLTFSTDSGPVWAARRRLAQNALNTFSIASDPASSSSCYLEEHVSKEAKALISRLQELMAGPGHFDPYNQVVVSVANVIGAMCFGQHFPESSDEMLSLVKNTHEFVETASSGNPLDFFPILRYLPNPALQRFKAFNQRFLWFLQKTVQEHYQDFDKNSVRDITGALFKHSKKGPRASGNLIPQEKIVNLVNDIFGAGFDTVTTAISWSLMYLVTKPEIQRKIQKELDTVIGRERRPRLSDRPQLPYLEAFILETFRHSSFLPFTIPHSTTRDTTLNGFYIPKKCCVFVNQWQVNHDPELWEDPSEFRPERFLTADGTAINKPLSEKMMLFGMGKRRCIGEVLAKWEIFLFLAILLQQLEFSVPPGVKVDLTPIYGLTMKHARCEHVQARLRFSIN

CCCCCCC[n+]1ccc(-c2cc[n+](CCCCCCC)cc2)cc1
active: [1] 7940 nM

CC1(C)N(O)C(c2ccc(C(=O)O)cc2)=[N+]([O-])C1(C)C
active: [2] 31600 nM

CCC(=O)CCCCC[C@@H]1NC(=O)[C@H]2CCCCN2C(=O)[C@H]([C@@H](C)CC)NC(=O)[C@H](Cc2cn(OC)c3ccccc23)NC1=O
inactive: [7] | [8] | [9] | [10] | [12] | [13]
active: [3] 2660 nM | [4] 935 nM | [5] 1050 nM | [6] 743 nM | [11] 33.4 nM

COc1ccc(C23Oc4cc(OC)cc(OC)c4[C@](O)([C@H](c4ccccc4)C2C(=O)NCCCCNC(=O)c2ccccc2)[C@@H]3O)cc1 (some centres undefined)
not listed: [1] | [2] | [13] | [17] | [18]
inactive: all other assays above

CNCCc1ccccc1
active: [5] 46.9 nM
not listed: [1] | [2] | [6] | [11] | [17] | [18]
inactive: all other assays above

C[C@@H]1O[C@H](O[C@@H]2C[C@@H](O)[C@]3(CO)[C@H]4[C@H](O)C[C@]5(C)[C@@H](C6=CC(=O)OC6)CC[C@@]5(O)[C@@H]4CC[C@]3(O)C2)[C@@H](O)[C@H](O)[C@H]1O
active: [1] 50.1 nM

NC(=NCc1ccc(Cl)cc1)SCCCc1cnc[nH]1
active: [17] 1580 nM
inactive: [18]

CN(C)c1ccc(/C=C2\CCCN=C2c2cccnc2)cc1
inactive: [18]

CS(=O)(=O)Nc1ccc(Cc2noc(-c3ccc4[nH]cc(CCN)c4c3)n2)cc1
inactive: [18]
active: [2] 31.6 nM | [1] 126 nM

CCN1C[C@]2(C)CC[C@@H](O)[C@]34C1[C@H](C[C@H]23)C12CCC(CC14)[C@](O)(CO)[C@H]2O (some centres undefined)
not listed: [1] | [2] | [11] | [17] | [18]
inactive: all other assays above

O=C(CCCN1CCC2(CC1)C(=O)N(Cc1cccc(F)c1)CN2c1ccccc1)c1ccc(F)cc1
inactive: [18]
active: [1] 3160 nM

C[C@@H](N)Cn1ccc2cc(F)c(Cl)cc21
active: [2] 50.1 nM
inactive: [18]

COC(=O)C1=C2Nc3ccccc3[C@@]23CCN2CC(C(C)=O)C1C[C@H]23 (some centres undefined)
active: [13] 17200 nM
not listed: [1] | [2] | [11] | [17] | [18]
inactive: all other assays above

CC[N@@+]1([O-])C[C@]2(C)CC[C@@H](O)[C@@]34C5C[C@H]6CC[C@@]5(C(C[C@H]23)C41)[C@H](O)[C@@]6(O)CO (some centres undefined)
not listed: [1] | [2] | [17] | [18]
inactive: all other assays above
